RE007 growth inh = less growth of the S. pombe RE007 Vpr strain; actives 0.21% (n = 360,000); S. pombe RE007 Vpr strain, BacTiter-Glo ATP luminescence, 24 h; Potency, µM (doses to about 92.2 µM), inactives show top-dose activity change, negative = less growth, most hits filed as inhibitors; active means well fitted falling curve with a large enough effect; inconclusive means small, poorly fitted or top-dose-only effect; inactive means no such curve, though single readings can be large or run the other way; further: potency means the concentration at half of the fitted maximal effect; on the % scale 0 is the no-effect control and ±100 the full control effect; nearly all actives have a fitted effect of over 50% in size
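Fission yeast RE007 carrying one integrated HIV-1 vpr copy, seeded at OD 0.01 in PMG+AL medium with 23 nL pinned compound. Grown 24 h at 30 degrees; viability read by BacTiter-Glo luminescence after 5 min.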
Giardia FBPA inh = Giardia lamblia aldolase inhibition | purified Giardia FBPA | Potency, µM (highest dose often 59.6 µM), for inactives: at the highest dose activity, negative = inhibition, hits mostly inhibitors | actives 0.71% (n = 290,000); further: potency means the concentration at half of the fitted maximal effect; on the % scale 0 is the no-effect control and ±100 the full control effect; nearly all actives have a fitted effect of over 55% in size
Target sequence (A8B2U2 whole entry, looked up): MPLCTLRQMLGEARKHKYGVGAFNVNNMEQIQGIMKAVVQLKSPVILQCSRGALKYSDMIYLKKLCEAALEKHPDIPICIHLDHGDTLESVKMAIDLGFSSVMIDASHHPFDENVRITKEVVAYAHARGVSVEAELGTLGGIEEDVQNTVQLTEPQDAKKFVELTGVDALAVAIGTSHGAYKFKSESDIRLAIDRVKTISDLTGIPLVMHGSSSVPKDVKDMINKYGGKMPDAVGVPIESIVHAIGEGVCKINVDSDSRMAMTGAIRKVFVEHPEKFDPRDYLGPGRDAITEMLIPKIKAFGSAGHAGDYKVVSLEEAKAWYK
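Giardia FBPA (40 nM reagent) was preincubated 10 min at RT with compound (up to 57.5 uM final), then substrate plus GAPDH/TPI/NAD/arsenate coupling system with diaphorase/resazurin was added; resorufin fluorescence (525/598 nm) was read after 20 min.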
Cycloheximide cs = affects cycloheximide protein synthesis inhibition readout, counter-screen. max response, %. cell reporter, cycloheximide protein synthesis inhibition counterscreen. actives 12% (n = 300,000); in the data active means max response mostly above about 13%, no sharp cut-off; inactive means mostly below about 14%; further: read at 38.3 µM for the half of the compounds with a filed dose; 0% is about no effect
TbPYK inhibitor = T. brucei pyruvate kinase inhibition. actives 0.12% (n = 410,000). TbPYK enzyme, Kinase-Glo Plus ATP luminescence, 45 min. Q57TT1. Potency, µM (highest dose often 76.8 µM), without a hit: at the highest dose activity, negative = inhibition, usual class: inhibitors; further: potency means the concentration at half of the fitted maximal effect; on the % scale 0 is the no-effect control and ±100 the full control effect; nearly all actives have a fitted effect of over 50% in size
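Quantitative HTS: titrated library compounds versus trypanosomal pyruvate kinase in TEA buffer (pH 7.2) containing KCl, MgCl2, BSA and Tween-20. Reactions were initiated with ADP, 130 uM final. Kinase-Glo Plus luminescence was read after 45 min at RT.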
Shiga toxin inh = Shiga toxin inhibition; inhibition, % at 38.7 µM; actives 9.2% (n = 290,000); Vero cells, Shiga toxin protein synthesis inhibition reporter; in the data active means inhibition mostly above about 28%, no sharp cut-off; inactive means mostly below about 43%; further: 0% is about no effect
LmPK inhibitor = blocks Leishmania mexicana pyruvate kinase activity; purified LmPK, Kinase-Glo ATP luminescence, 1 h; actives 0.37% (n = 290,000); Potency, µM (highest dose often 57.5 µM), for the others: top-dose activity change, negative = inhibition, actives largely listed as inhibitors; AID 1721; Q27686; further: potency means the concentration at half of the fitted maximal effect; on the % scale 0 is the no-effect control and ±100 the full control effect
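0.1 nM LmPK, 0.5 mM PEP, 0.1 mM ADP; 50 mM imidazole pH 7.2, 7 mM MgCl2, 50 mM KCl; 1 h RT. Kinase-Glo luminescence readout, normalized to no-enzyme (full inhibition) and uninhibited wells.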
Active calls of the source: *; u = inconclusive; x = no result given; [ ] = remark or other dose. The entries come from a sample that favours hits as a whole. Unless noted, the call rests on the fitted dose curve; in most records, active means well fitted curve in the direction sought with a large enough effect; inconclusive means small, poorly fitted or top-dose-only effect, or another doubt; inactive means no such curve, though single readings can be large; an effect the other way counts as inactive or inconclusive.

SMILES	RE007 growth inh	Giardia FBPA inh	Cycloheximide cs	TbPYK inhibitor	Shiga toxin inh	LmPK inhibitor
CCSc1nnc(NC(=O)C2Cc3ccccc3CN2S(=O)(=O)CC)s1 (configuration not stated)	2%	10%	30*	1%	30	3%
O=C(CNC(=S)NC(=O)c1cccs1)c1ccccc1	-14%	-8%	66*	-9%	90*	4%
Cc1cc(N(C)C)cc(C)c1N=Nc1cc[n+]([O-])cc1	-11%	x	x	-10%	x	x
CC(C)c1ccc(NC(=O)COc2ccc(F)cc2C(=O)c2cnn(-c3ccccc3)c2)cc1	-9%	-2%	73*	7%	120*	-1%
CC(C)Cn1c(N)c(C(=O)CSc2nnc(-c3ccco3)n2C)c(=O)n(C)c1=O	-4%	x	x	-2%	x	x
COC(=O)C1=C(C)N(CCc2c[nH]c3ccc(OC)cc23)C(=O)C1	-3%	u	-7	1%	22	-1%
CCOC(=O)C1=C(C)NC(C)=C(C(=O)OC)[C@@H]1c1cccc(Cl)c1Cl	x	1%[21.7 µM]	x	x	x	x
O=C(NCc1ccccc1Cl)c1nnc(Cc2cccc(F)c2)o1	x	x	x	2%	x	x
COC(CNS(=O)(=O)c1ccc(S(=O)(=O)NC2CC2)cc1)OC	18%	12%	-3	2%	-26	3%
CC1(C)SC(=S)N(/N=C/c2ccccc2O)C1N(O)C(=O)Nc1ccccc1 (configuration not stated)	2%	-10%	21*	-4%	52*	-1%
O=C(O)c1ccc2c(c1)SC1=NS(=O)(=O)CCN12	6%	8%	-1	0%	7	3%
COc1ccc(C(=O)OCC(=O)c2ccc3c(c2)NC(=O)CO3)cc1S(=O)(=O)N1CCOCC1	10%	x	x	-1%	x	x
S=C(NCc1ccccc1)NCc1ccccc1	-1%	-7%	-1	20%	31	2%
COc1ccc(C(=O)NN=C2CCCC2)c(OC)c1	9%	-7%	20*	0%	28	6%
CCCN(Cc1ccccc1)C(=O)Nc1ccc2c(c1)nnn2C	1%	-19%	19*	1%	40*	-1%
N/C(=N\OC(=O)c1cccc(F)c1)c1ccccc1	-28%	-1%	88*	-25%	93*	16µM*
C(=N\Nc1nc2ccccc2s1)/c1ccc2c(c1)OCO2	-1%	0%	72*	-7%	90*	-8%
COc1ccc(C2=C(C)C(N3CCC(C(=O)NCc4ccco4)CC3)=NS2(=O)=O)cc1	x	x	x	-10%	x	x
CCCCC/C=C\C/C=C\C/C=C\C/C=C\CCCC(=O)O[C@@H](CO)COC(=O)CCCCCCCCCCCCCCCCC	x	0%	x	x	x	x
CCc1cccc(NC(=O)CNC(=O)N2CC(=O)Nc3ccccc32)c1	3%	-4%	26*	1%	-2	1%
COCCCNC(=O)CSc1nc2cc3c(cc2c(=O)n1CCCCCC(=O)NCc1ccc(OC)cc1)OCO3	x	x	x	2%	x	x
O=C(O)c1cnc(-c2ccccc2)nc1Oc1ccccc1	-3%	26%	-11	-7%	-16	1%
COc1ccc(-c2ccc3c(c2)c(Sc2ccccc2)c(-c2ccccc2)n3C)cc1	2%	x	x	5%	x	x
COCC(=O)N1CCC2(CCN(Cc3ccccc3)CC2)CC1	x	1%	x	-3%	x	x
Cc1cc(C(=O)NN=Cc2ccc(-c3ccc(F)cc3)o2)c(C)o1	-1%	x	x	-7%	x	x
SMILES	RE007 growth inh	Giardia FBPA inh	Cycloheximide cs	TbPYK inhibitor	Shiga toxin inh	LmPK inhibitor
Cc1ccc(C)c(NC(=O)CN(C)C(=O)c2ccc(-c3ccc(Cl)cc3)o2)c1	16%	x	x	-5%	x	x
COc1cc(C(=O)NCc2nnc(SCC(=O)Nc3nc4ccccc4s3)o2)cc(OC)c1OC	4%	16%	14*	-4%	46*	1%
Cc1ccccc1C(=O)Nc1cccc(-c2cn3cccnc3n2)c1	x	x	x	-2%	x	x
COC(=O)[C@@H](NC(=O)CCc1nnc(-c2ccsc2)o1)C(C)C	22%	1%	50*	-5%	31	-3%
COc1ccc(CN(C(=O)c2cc3ccccc3oc2=O)C2CCCCC2)cc1OC	3%	3%	48*	2%	65*	-1%
O=C(/C=C/c1ccccc1)NCCSCc1ccccc1Cl	17%	-4%	11*	-8%	-23	4%
Cn1cnnc1SCC(=O)c1ccc(OC(F)F)cc1	5%	-2%	-2	-13%	-6	-9%
CN1C(=O)c2ccc(N3CCCC3)cc2C1=O	-15%	-9%	15*	-7%	55*	0%
COC(=O)c1cccc(NC(=O)c2cc3sccc3n2C)c1	3%	-27%	29*	-5%	109*	0%
COc1ccc(CN2CCc3c([nH]c4ccccc34)C2)c(OC)c1C	-10%	u	-3	-3%	-6	-6%
CCC(=O)Nc1ccc(-c2csc(NNC(C)=O)n2)cc1	10%	-12%	-1	-6%	2	0%
Cc1[nH]n(C(N)=S)c(=O)c1N=Nc1cc(C(F)(F)F)ccc1Cl	0%	18%	-5	3%	1	0%
O=C(NC1CCCCC1)c1cc2nc3c(c(C(F)(F)F)n2n1)CCCC3	-9%	-7%	45*	-6%	79*	0%
COc1ccc(N/C=C/C(=C(C#N)C#N)N(C)C)cc1	-19%	-10%	0	-3%	-3	-2%
CCOc1cc(C2C(C(=O)Nc3ccccc3)=C(C)Nc3ncnn32)cc(Br)c1O (configuration not stated)	x	x	x	-13%	x	x
CC(=O)Nc1ccc(N/C=C/C(=O)c2ccccc2)cc1	u	17%	37*	2%	53*	-8%
CCc1ccccc1-n1c(-c2ccncc2)n[nH]c1=S	18%	7%	6	25µM*	-8	13µM*
Cc1ccc2cccc(NC(=S)NC(=O)c3ccn(C)n3)c2n1	10%	u	-1	-4%	-7	5%
O=C(NCc1c(O)ccc2ccccc12)c1ccccc1	4%	2%	2	-2%	11	-3%
O=S(=O)(CCc1nc2ccccc2s1)c1ccc2ccccc2c1	-16%	-6%	32*	0%	118*	4%
COc1ccc(N=Nc2ccc3ccccc3c2)c(O)c1	-7%	-1%	50*	-11%	x	-10%
CC(=O)Nc1ccc2nc(NC(=O)CCc3ccccc3)sc2c1	6%	-1%	27*	1%	56*	0%
O=C(CCc1nnc(-c2ccc3c(c2)OCO3)o1)N(Cc1ccncc1)CC1CCCO1 (configuration not stated)	6%	2%	-4	2%	36	0%
CSCC(=O)N1CCC(n2nccc2NC(=O)c2ccc3c(c2)OCO3)CC1	4%	1%	36*	-2%	62*	-2%
CC1(C)CC(=O)c2cnc(NC(=O)CSc3nc4ccccc4o3)nc2C1	12%	0%	16*	-2%	55	-1%
O=C(c1ncn[nH]1)N1CCN(c2nc(-c3ccccc3)cs2)CC1	12%	11%	15*	-33%	49	2%

Compound activity from PubChem.
